# proKLK7 act: activators of human kallikrein-7 zymogen; P49862; purified proKLK7, EDANS-DABCYL substrate fluorescence; 100% is mature enzyme control, 0% vehicle; actives 0.9% (n = 370,000); activation, % at 7 µM;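 active = activation above the mean of all tested compounds plus 3 SD, computed per campaign excluding outliers beyond control limits, cut at about 13% in these data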
# PLCb3 inh: blocks human PLC-beta3 enzyme activity; Q01970; Purified PLC-beta3, fluorogenic substrate, fluorescence; inhibition, % at 12.2 µM; actives 0.18% (n = 370,000); in the data active = inhibition above about 11%;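 also: 0% = median of compound wells on plate and 100% = full blocker control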
# ADAM10 inh: inhibits human ADAM10. actives 0.62% (n = 370,000). O14672. recombinant ADAM10, EDANS/DABCYL FRET peptide cleavage, 3 h. inhibition, % at 7 µM;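 active = inhibition above a per-campaign cutoff equal to the mean of compounds falling between control-based bounds plus 3 SD, cut at about 20% in these data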;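 also: 0% = DMSO wells while the 100% control is not disclosed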
# ADAM17 inh: ADAM17 inhibition, QFRET primary screen | P78536 | recombinant ADAM17, EDANS/DABCYL FRET peptide cleavage | inhibition, % at 6.95 µM | actives 0.83% (n = 370,000) | AID 720648;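 active = inhibition above the mean of compounds lying between control limits plus 3 SD, set per campaign, cut at about 8.5% in these data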;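 also: 0% = DMSO-only wells as the low control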
# PLCg1 inh: inhibitors of human phospholipase C gamma1 | purified PLC-gamma1, fluorogenic substrate, fluorescence | inhibition, % at 12.2 µM | actives 0.84% (n = 370,000) | AID 720700; in the data active = inhibition above about 9.5%
# Target sequence (P19174 whole entry, looked up): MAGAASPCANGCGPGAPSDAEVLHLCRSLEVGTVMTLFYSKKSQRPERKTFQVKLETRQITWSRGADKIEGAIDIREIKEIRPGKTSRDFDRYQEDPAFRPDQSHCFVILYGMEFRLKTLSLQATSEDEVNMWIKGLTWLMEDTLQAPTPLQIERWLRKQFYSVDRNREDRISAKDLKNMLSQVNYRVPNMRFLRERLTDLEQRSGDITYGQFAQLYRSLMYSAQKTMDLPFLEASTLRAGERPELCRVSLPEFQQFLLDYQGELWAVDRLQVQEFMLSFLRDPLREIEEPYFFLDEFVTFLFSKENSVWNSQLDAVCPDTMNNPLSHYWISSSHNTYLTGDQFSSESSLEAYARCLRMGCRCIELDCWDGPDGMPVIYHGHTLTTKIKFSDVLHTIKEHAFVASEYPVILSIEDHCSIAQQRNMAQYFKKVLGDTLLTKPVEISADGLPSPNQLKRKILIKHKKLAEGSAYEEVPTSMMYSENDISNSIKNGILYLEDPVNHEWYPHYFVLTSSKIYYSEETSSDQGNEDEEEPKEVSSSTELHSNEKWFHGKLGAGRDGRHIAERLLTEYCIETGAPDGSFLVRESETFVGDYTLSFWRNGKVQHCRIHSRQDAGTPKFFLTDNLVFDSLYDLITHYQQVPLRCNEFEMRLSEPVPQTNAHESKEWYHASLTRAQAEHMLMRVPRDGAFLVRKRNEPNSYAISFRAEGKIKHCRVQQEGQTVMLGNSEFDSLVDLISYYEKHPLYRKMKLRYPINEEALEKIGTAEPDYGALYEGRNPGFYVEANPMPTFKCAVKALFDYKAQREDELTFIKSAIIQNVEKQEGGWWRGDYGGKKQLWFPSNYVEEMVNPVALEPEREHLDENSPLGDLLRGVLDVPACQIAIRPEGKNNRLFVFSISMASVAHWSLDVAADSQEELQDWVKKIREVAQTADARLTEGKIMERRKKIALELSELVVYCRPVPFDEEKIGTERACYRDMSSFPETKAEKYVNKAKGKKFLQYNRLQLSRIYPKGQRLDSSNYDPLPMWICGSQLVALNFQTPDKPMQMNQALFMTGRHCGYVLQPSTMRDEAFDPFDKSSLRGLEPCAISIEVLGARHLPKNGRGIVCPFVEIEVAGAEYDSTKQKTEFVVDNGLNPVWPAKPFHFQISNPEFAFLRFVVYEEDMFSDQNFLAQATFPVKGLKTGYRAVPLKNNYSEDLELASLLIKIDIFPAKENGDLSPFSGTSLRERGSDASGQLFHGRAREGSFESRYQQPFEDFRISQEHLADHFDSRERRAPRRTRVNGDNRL
# KLK7 act conf: proKLK7 activation, confirmation; shares compounds with proKLK7 act; purified proKLK7, EDANS-DABCYL substrate fluorescence; scaled: vehicle 0, mature enzyme 100; activation, % at 7 µM; actives 68% (n = 3,200); AID 686949;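 active = activation, as change over the incubation, above the mean of all tested compounds plus 3 SD, cut at about 13% in these data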
# EDANS interfere: fluorescence interference counter-screen for KLK7 activators. shares compounds with proKLK7 act. EDANS-DABCYL substrate fluorescence interference, no enzyme, 4 h; solvent 0%, active enzyme control 100%. activation, % at 7 µM. actives 80% (n = 3,200);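 active = activation above the all-compound mean plus 3 SD, ignoring values outside control-based bounds, cut at about 4.8% in these data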;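 also: value is the 4 h activation minus the activation read at time zero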
# EDANS interf: counter-screen for kallikrein-7 activators: EDANS-DABCYL interference, dose response; shares compounds with proKLK7 act; EDANS-DABCYL peptide fluorescence interference, no enzyme; EC50, µM; actives 20% (n = 250);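 active = compounds that raise the fluorescence signal in this interference counterscreen, with EC50 at or below 10 µM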;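 also: intact quenched peptide substrate alone read at 355 nm excitation and 520 nm emission; signal is fluorescence gain from T0 to T4 after four hours at room temperature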
# Starred values were filed as active, the others as inactive; i = inactive; . = not tested or not shown. Most compounds without a hit are left out; they make up all but 2.9% or so of the library.
SMILES,proKLK7 act,PLCb3 inh,ADAM10 inh,ADAM17 inh,PLCg1 inh,KLK7 act conf,EDANS interfere,others
CCCn1c(SCC(=O)N2CCN(C(C)=O)CC2)nc2sc3c(c2c1=O)CCC3,0,0,-1,8,3,.,.,
O=C1NN(c2ccc(Br)cc2)C(=O)/C1=C\c1ccc(O)cc1O,157*,-87,-367,-162,-71,181*,196*,
COc1ccc(-c2cc(C(=O)OC3CCOC3=O)c3ccccc3n2)cc1 (stereo not given),97*,i,-247,-90,i,9,12*,
O=C(NCCN1CCOCC1)c1cc2c(=O)n3ccccc3nc2n1Cc1ccccc1,41*,i,i,i,i,81*,73*,
COc1cc2c[n+](C)c3c4ccccc4ccc3c2cc1OC,26*,i,i,-330,i,10,16*,
CCn1c(=O)c2cc(C(=O)NCCCOC)sc2c2ccccc21,15*,-30,-261,-93,-19,-11,-14,
COc1cc(OC)cc(C(=O)NCCSC2CCCCC2)c1,-1,4,6,0,2,.,.,
CCNC(=S)NNC(=O)c1cccn(Cc2ccc(Cl)cc2Cl)c1=O,32*,-24,-433,-58,-16,31*,47*,
O=C(NCc1ccco1)/C(=C/c1ccc(C(F)(F)F)cc1)c1nc2ccccc2[nH]1,61*,-54,-120,-37,-45,84*,96*,
CC(C)NC(=S)N/N=C/C1=CCC2CC1C2(C)C (stereo not given),0,0,5,1,-5,.,.,
CNc1cncc(-c2ccc(CN(C)C)cc2)n1,116*,i,i,i,i,72*,82*,
C=C(C)Cn1c2ccc(NC(=O)NCCc3ccccc3)cc2c(=O)n1C,27*,i,i,i,-498,8,20*,
N#Cc1cnn2c(-c3ccccc3)ccnc12,45*,i,-465,-214,i,59*,66*,
CN(C)c1ccc(C(CNC(=O)c2ccc(C#N)cc2)c2c[nH]c3ccccc23)cc1 (stereo not given),0,1,13,7,-1,.,.,
CCC(=O)Oc1ccc2oc(=O)cc(C)c2c1,1,-5,-6,0,-6,.,.,
O=C(Nc1cccnc1)c1ccc(Oc2ccccc2)cc1,1,-1,3,-3,0,.,.,
O=C(O)c1ccc(N/N=C/C2=C(N3CCOCC3)C(=C\c3ccccc3)/CC2)cc1,0,-34,-8,-4,-9,.,.,
COc1ccc(-c2csc(NC(=O)CSc3nc(C)cs3)n2)cc1,0,-3,5,1,1,.,.,
COc1ccc(/C=C/C(=O)NC(=S)Nc2ccc(S(N)(=O)=O)cc2)cc1OC,19*,-108,-21,-11,-76,13*,17*,
Cc1cccn2c(=O)c3cc(C(=O)NCCN4CCOCC4)c(=N)n(CCCN4CCOCC4)c3nc12,25*,-330,i,-494,-242,4,8.1*,
O=C(c1cc2c(ccc3ccccc32)oc1=O)N1CCCC1,24*,i,i,i,i,49*,53*,
Cc1nn(Cc2cccc3ccccc23)c(C)c1NC(=O)c1cccnc1,0,3,1,-1,-1,.,.,
CN1CCN(Cc2cc(=O)oc3ccc(Cl)cc23)CC1,0,-1,-9,-1,-1,.,.,
Cc1ccc(-c2noc(CCC(=O)NC3CCCC3)n2)cc1,0,-4,-3,-1,0,.,.,
CCn1c2ccccc2c2cc(C=NNC(=O)c3cc(-c4ccc(OC)cc4)n[nH]3)ccc21,50*,-341,-187,-35,-238,-13,-32,
SMILES,proKLK7 act,PLCb3 inh,ADAM10 inh,ADAM17 inh,PLCg1 inh,KLK7 act conf,EDANS interfere,others
CCOC(=O)C1=C(C)NC(SC(C)=O)=NC1c1ccc(OC(C)=O)c(OC)c1 (stereo not given),0,-1,-4,-2,1,.,.,
CC(C)(C)OC(=O)N1CCC[C@H]1C(=O)O,1,4,13,0,-1,.,.,
COc1ccc(N2CC(C(=O)N3CCCC(C)C3)CC2=O)cc1 (stereo not given),0,-5,-2,-6,0,.,.,
Oc1[nH]c2ccccc2c1N=Nc1ccc(F)cc1,97*,-4,9,4,-7,36*,56*,
Cc1cc(C)c(OCCCCn2cnc3ccccc3c2=O)c(C)c1,0,2,-6,0,2,.,.,
O=C(O)c1cc2c(s1)-c1ccccc1OC2,34*,i,i,i,i,77*,73*,
O=S(=O)(NC1CCCCC1Oc1ccccc1)c1ccc(Cl)cc1 (stereo not given),0,1,8,1,0,.,.,
CCCCn1c(=O)nc2n(-c3ccccc3)c3ccccc3cc-2c1=O,15*,-263,i,-150,-196,16*,24*,
Cc1cccc(C)c1NC(=O)COC(=O)CCc1ccc(S(=O)(=O)N2CCCCC2)cc1,0,4,2,3,5,.,.,
Cc1ccc(-n2nc3ccc(N)cc3n2)c(C)c1,40*,i,i,-228,i,77*,76*,
CC1(C)Cc2c(sc(NC(=O)c3ccc(S(=O)(=O)N4CCCC4)cc3)c2C#N)C(C)(C)N1,38*,-10,4,-4,2,141*,154*,
COC(=O)C1=C(C)N(Cc2ccc(Br)cc2)C(=S)NC1c1cccc(F)c1 (stereo not given),0,-1,-1,1,3,.,.,
COc1ccc2cc3cc(C(=O)NCCCN4CCOCC4)oc3nc2c1,49*,i,i,i,i,64*,69*,
O=C(NCc1ccc(F)cc1)c1cc(C2CCCCN2C(=O)c2ccc3c(c2)CCO3)on1 (stereo not given),0,2,2,0,2,.,.,
CC1CCCN(C(=O)c2cc3c(=O)n4ccccc4nc3s2)C1 (stereo not given),26*,i,i,-414,-418,30*,34*,
C=CCc1c(C)nc(-c2ccccc2)nc1N/N=C/c1ccccc1,14*,-3,-2,2,-7,1,1,
